Reference: PubChem BioAssay (NCI)
This is part of a sample that, as a whole, favours compounds with a hit. Of some 79,000 tested, about 15% had one in any assay. A number with no mark means an inactive call. Calls of active or inactive are those of the source. Rule as the data show it: active = growth inhibition above about 70%; inactive = the rest. Where a SMILES comes first, the peptide text is derived from it.

Assay: NCI Yeast Anticancer Drug Screen. Data for the mec2-1 strain (AID 157)
Conditions: S. cerevisiae mec2-1 strain, at 50.0 µM, stronger effect = higher value
In short: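 mec2-1 yeast strain, carrying an alteration in DNA damage repair or cell cycle control, was exposed to compounds; growth inhibition was measured relative to vehicle-treated controls.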

Row | SMILES | growth inhibition
1 | c1ccc(-c2nc3ccccc3nc2SCc2cccnc2)cc1 | -18.1%
2 | COc1ccc(NC(N)=O)cc1 | -16.4%
3 | COc1cc(/C=C2\C(=O)N(C(=O)c3ccc(NC(C)=O)cc3)N=C2C)ccc1O | -41.1%
4 | C/C=C/C[P+](Cc1ccccc1)(c1ccccc1)c1ccccc1 | 14.9%
5 | O=C(O)CSc1ncccc1[N+](=O)[O-] | -0.65%
6 | FC(F)(F)c1ccc(C2SCc3nc4ccccc4n32)cc1 (centres undefined) | -5.4%
7 | CC1CC(C)OC(C)(c2ccccc2)O1 (centres undefined) | -6%
8 | COc1ccc(-n2cc3c(=O)nccc-3c3ccccc32)cc1OC | -12.8%
9 | Cc1cc(Cl)nc(/N=C(\N)Nc2ccc(Cl)c(Cl)c2)n1 | 5.45%
10 | NC(CCCO)C(=O)O (centres undefined) | -6.7%
11 | Oc1ccccc1C1SCSCS1 | 12.9%
12 | O=C1NN2CCCN=C2c2ncccc21 | 2.1%
13 | CCC(=O)OC1CCC2(C)C(=CCC3C2CCC2(C)C(C(C)CCCC(C)C)CCC32)C1 (centres undefined) | 7.6%
14 | Cc1ccc(S/C=C/Sc2ccc(C)cc2)cc1 | 8.15%
15 | O=C1OC(Nc2ccccc2)C(Cl)=C1Cl (centres undefined) | 13.8%
16 | CCCCOC(=O)Nc1ccccc1OCC | -19.8%
17 | Cc1cccc(NC(C(=O)O)c2ccccc2)c1 (centres undefined) | 8.8%
18 | O=C(/C=C/c1ccccc1)OCCCl | -15.1%
19 | CCCCCCCCCCCCCCCCCCNc1ccccc1 | 9.15%
20 | CC(C)=CC(=O)OC1C2C(CC(C)C3C(O)CC(=O)C13C)OC(=O)C2C (centres undefined) | -44.3%
21 | O=C(O)c1ccc(Nc2nc3ccccc3nc2-c2cccs2)cc1 | 18.6%
22 | CSCCC(N)C(=O)NC(CCSC)C(=O)O (stereo not drawn) (H-Met-Met-OH; configuration not given here) | -21.4%
23 | O=C(NC(=O)C(Cl)Cl)OC1c2cc(Cl)ccc2-c2c(Cl)cc(Cl)cc21 (centres undefined) | 99.5% (active)

Assay: NCI Yeast Anticancer Drug Screen. Data for the sgs1 mgt1 strain (AID 161);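 also: 0% = growth of cultures given vehicle only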
Conditions: S. cerevisiae sgs1 mgt1 strain, at 50.0 µM, stronger effect = higher value
In short: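 Growth of a repair-deficient yeast mutant was monitored after compound treatment and expressed as inhibition relative to vehicle-treated cultures.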

Row | SMILES | growth inhibition
24 | Cn1ncc2c(NCCc3ccccc3)nc(Cl)nc21 | 5.15%
25 | Cn1c(-c2ccccc2)c2c(=O)oc3ccccc3c2c1-c1ccccc1 | 9.55%
26 | O=C(NC1CCCCC1Cl)C1CCCCC1 (centres undefined) | 2.15%
27 | O=C1OC(c2ccc([N+](=O)[O-])cc2)=N/C1=C\c1ccccc1 | 11.1%
28 | CC1=CC(=O)C2C(C)(C)CCCC2(C)C1(O)CCc1ccoc1 (centres undefined) | 93.4% (active)
29 | CN(CC1CCCCC1=O)CC1CCCCC1=O (centres undefined) | -11.1%
30 | N#CCc1ccccc1S(=O)(=O)O | -3.45%
31 | NC(=O)C(=CNC(=S)Nc1cccc(C(F)(F)F)c1)C(N)=O | -14.8%
32 | CCSC(OC(C)=O)C(Nc1ccc([N+](=O)[O-])cc1[N+](=O)[O-])C(OC(C)=O)C(OC(C)=O)C(COC(C)=O)OC(C)=O (centres undefined) | 6.2%
33 | CCOC(CN(C(C)C)C(C)C)OCC | 8%
34 | CCOC(=O)N(c1ccccc1)c1ccccc1 | 18.7%
35 | COc1ccc(/C(C)=N/[O-])cc1CS[n+]1ccccc1 | 47.4%
36 | COc1ccc2c(c1)C=C(C(C)(C)C)NS2(=O)=O | 2%
37 | O=C(Nc1ccc(CCc2ccc(NC(=O)C34CC5CC(CC(C5)C3)C4)cc2)cc1)C12CC3CC(CC(C3)C1)C2 | 13.8%
38 | CC(C)OC(=O)Oc1ccc(Cl)cc1 | 7.4%
39 | Cc1ccc(/C(O)=C/C(=O)C(=O)NC23CC4CC(CC(C4)C2)C3)cc1 | 32.4%
40 | COC(=O)c1cc2ccccc2n1C | -30.9%
41 | c1ccc(-c2nc3ccccc3nc2SCc2cccnc2)cc1 | -19.7%
42 | COc1ccc(NC(N)=O)cc1 | 0.05%
43 | COc1cc(/C=C2\C(=O)N(C(=O)c3ccc(NC(C)=O)cc3)N=C2C)ccc1O | -68.8%
44 | C/C=C/C[P+](Cc1ccccc1)(c1ccccc1)c1ccccc1 | 26.2%
45 | O=C(O)CSc1ncccc1[N+](=O)[O-] | -6.05%
46 | FC(F)(F)c1ccc(C2SCc3nc4ccccc4n32)cc1 (centres undefined) | -1.95%
47 | CC1CC(C)OC(C)(c2ccccc2)O1 (centres undefined) | -0.9%
48 | COc1ccc(-n2cc3c(=O)nccc-3c3ccccc32)cc1OC | 1.2%
49 | Cc1cc(Cl)nc(/N=C(\N)Nc2ccc(Cl)c(Cl)c2)n1 | -1.05%
